From PubChem BioAssay AID651657 (Broad Institute, 2012)
Entries with a potency or affinity are not part of this list. The source made the active and inactive calls.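 How the source made its calls: active means signal falls, with fitted half-maximal concentration at most twice the top valid dose tested; inconclusive means flat curve with partial signal loss, or poor curve fit; inactive means the rest, including signal rising instead.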

Target: DNA repair and recombination protein RAD54-like (Homo sapiens) (UniProt Q92698)
Test: inhibitors of human RAD54 branch migration, confirmation, biochemical, fluorescence, cherry-picked samples, dose series (AID 651657)
Conditions: FAM/BHQ fluorescence, 60 min; series mostly up to 50 µM; activity change, negative = inhibition: at the top concentration

DNA repair and recombination protein RAD54-like (Homo sapiens), sequence (Q92698 whole entry, looked up): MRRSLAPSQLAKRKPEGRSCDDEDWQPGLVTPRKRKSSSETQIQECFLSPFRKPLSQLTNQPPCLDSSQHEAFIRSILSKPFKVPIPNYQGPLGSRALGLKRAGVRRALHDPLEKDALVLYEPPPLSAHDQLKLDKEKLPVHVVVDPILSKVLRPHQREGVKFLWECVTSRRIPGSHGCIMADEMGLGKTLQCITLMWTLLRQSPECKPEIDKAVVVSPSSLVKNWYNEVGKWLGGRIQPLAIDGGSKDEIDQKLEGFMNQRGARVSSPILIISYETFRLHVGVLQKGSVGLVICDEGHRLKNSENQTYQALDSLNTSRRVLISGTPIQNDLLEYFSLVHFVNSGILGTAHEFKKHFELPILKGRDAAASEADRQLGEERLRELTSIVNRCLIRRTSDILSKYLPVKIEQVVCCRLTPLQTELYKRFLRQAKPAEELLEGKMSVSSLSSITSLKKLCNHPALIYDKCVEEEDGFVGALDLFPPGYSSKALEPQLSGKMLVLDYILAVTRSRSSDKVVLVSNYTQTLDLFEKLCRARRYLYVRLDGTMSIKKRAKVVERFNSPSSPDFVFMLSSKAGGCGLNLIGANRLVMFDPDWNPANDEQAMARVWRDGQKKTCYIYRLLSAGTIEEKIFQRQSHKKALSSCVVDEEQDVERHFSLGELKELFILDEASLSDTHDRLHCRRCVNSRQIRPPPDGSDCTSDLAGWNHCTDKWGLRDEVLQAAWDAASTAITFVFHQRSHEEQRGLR

SMILES	activity change, negative = inhibition
CCN(CC)S(=O)(=O)c1ccc(Cl)c(C(=O)Nc2nnc(C)s2)c1	-3.81% (inactive)
O=C1C(c2ccc(F)cc2)N(C2CCCCC2)C(=O)CN1C1CCCC1 (stereo not drawn)	-0.016% (inactive)
COc1ccccc1CNC(=O)c1cccs1	6.77% (inactive)
Cc1ccc(OCC(=O)Nc2cccc(-c3nnc(-c4ccccc4)o3)c2)c(C)c1	3.6% (inactive)
CN(C)CCCN(C(=O)CCOc1ccccc1)c1nc2ccc(F)cc2s1	5.8% (inactive)
Cc1cccc(Cn2c(Sc3nc(C)cs3)nc3c2c(=O)[nH]c(=O)n3C)c1	1.49% (inactive)
CCC(=O)N(Cc1cc2cc(OC)ccc2[nH]c1=O)c1cc(C)ccc1C	0.681% (inactive)
Cc1ccc(S(=O)(=O)N2CCOCC2)c(C)c1NS(C)(=O)=O	-2.78% (inactive)
C=CCN1C(=O)C(C)(C)Nc2ccccc21	-1.14% (inactive)
Cc1nc2oc3c(=O)[nH]cnc3c2c2c1COC(C)(C)C2	-17.4% (inactive)
Cc1c(Cl)ccc(S(=O)(=O)NCCCn2ccnc2)c1Cl	3.66% (inactive)
COc1ccccc1C1=NOC(Cn2c(NCCCO)nc3c2c(=O)n(C)c(=O)n3C)C1 (stereo not drawn)	1.27% (inactive)
CCN1CCN(c2cc(C)c3cc(NC(=S)N4CC(C)CC(C)C4)ccc3n2)CC1 (stereo not drawn)	-0.101% (inactive)
O=c1cc(CSc2n[nH]c(=O)n2C2CC2)c2ccc(O)cc2o1	-3.13% (inactive)
COc1ccccc1C(=O)C(O)c1ccccc1OC (stereo not drawn)	6.98% (inactive)
O=C(CS(=O)(=O)c1ccccc1)Nc1ccc(Br)cn1	3.03% (inactive)
Cc1cccc2cc3c(N)c(C#N)sc3nc12	-4.31% (inactive)
Cn1nc(-c2ccccc2)cc1NS(=O)(=O)c1ccc(C#N)cc1	0.704% (inactive)
O=C(Nc1nnc(COc2ccc(F)cc2)s1)c1ccco1	7.04% (inactive)
CC(C)CSc1ncc(-c2cccc(C(F)(F)F)c2)cn1	0.208% (inactive)
NCCN1CCN(CCN)CC1	1.51% (inactive)
Cc1ccnc(SCC(=O)Nc2sc3c(c2C#N)CCC(C(C)(C)C)C3)n1 (stereo not drawn)	6.25% (inactive)
CCN1CCN(c2cc(C)c3cc(NC(=S)N4CCC5(CC4)OCCO5)ccc3n2)CC1	-7.13% (inactive)
